This passage reports outcome and Potency results from PubChem BioAssay (NCATS).

Inconclusive results are not listed. A call without a number means that no potency is given here. The source made the active and inactive calls. Calls come from the whole dose curve; as a rule, active = well fitted inhibition curve with a large enough effect; inconclusive = small, poorly fitted or top-dose-only effect; inactive = flat fitted curve, though single readings scatter.

Experiment in all cases: qHTS assay to identify novel small-molecules to repurpose for Merkel cell carcinoma treatment (AID 1296009); note: nearly all actives have a fitted effect of over 60% in size
(In general: In qHTS, concentration-response curves come from the screen itself.)

One test relates to CRL-7250. The note with it: MCC and control cell lines, CellTiter-Glo viability, 72 h. The procedure, abridged: (§1)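 Cells were treated for 72 hr at 37 degree celsius with compounds in 8- or 11-point dose response. Viability was read by CellTiter-Glo luminescence, normalized to no-cell (cytotoxicity) and DMSO controls.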
For orientation: In ATP-based viability assays light output follows the ATP content of the culture.

In another test the test system is MCC-13. The note with it: MCC and control cell lines, CellTiter-Glo viability, 72 h; series mostly up to 46 µM. An outline of the steps:
as §1

For the next test, the system named is MCC-26. The note with it: MCC and control cell lines, CellTiter-Glo viability, 72 h; series mostly up to 46 µM. An outline of the steps:
as §1

The next test relates to MKL-1. The note with it: MCC and control cell lines, CellTiter-Glo viability, 72 h; series mostly up to 46 µM. The procedure, abridged:
as §1

A further test concerns MKL-2. The note with it: MCC and control cell lines, CellTiter-Glo viability, 72 h; series mostly up to 46 µM. An outline of the steps: as §1
Where [1] appears, read: at 44.8 µM (top of the series) unless noted.

On to `CO[C@@]1(NC(=O)Cc2cccs2)C(=O)N2C(C(=O)O)=C(COC(N)=O)CS[C@@H]21`, for which the molecule was called inactive with CRL-7250 (setting [1]).

For `NC(CS)C(=O)O` (stereo not given), the outcome with CRL-7250 (setting [1]) was inactive.

As to `O=c1c(C2CC(c3ccc(-c4ccc(Br)cc4)cc3)Cc3ccccc32)c(O)sc2ccccc12` (stereo not given), the molecule was called inactive in the test with MCC-13. Besides, the Potency entry with MCC-26, with MKL-1 and in the test with MKL-2 was “inactive” each time.

For `Nc1ccc(S(=O)(=O)Nc2ccnn2-c2ccccc2)cc1`, the outcome in the test on CRL-7250 (at 17.4 µM (top of the series)) and in the test on CRL-7250 (at 44.8 µM (top of the series)) was inactive.

For the molecule `COC(=O)CCCCC(CCSS/C(CCO)=C(\C)N(C=O)Cc1cnc(C)nc1N)SC(C)=O` (stereo not given), the result in the test with CRL-7250 (setting [1]) was inactive.

With `CCCCCCCCCCCCCCCC(=O)NCCO`, in the test with CRL-7250 (setting [1]), the call was inactive.
